Where “and” joins values, the source holds several entries; their conditions need not be identical. Equal values may be shown once. Screen size: about 5,500 compounds; about 2,000 (36%) were called active. Inconclusive results (about 18%) are left out. No stated cut-off is given here; in the data, active means normalized growth mostly below about 0.91 (no sharp cut-off); inconclusive means no clear call, values can overlap the other calls; inactive means mostly above about 0.92. The list shows a part of the results.
Experiment: chemical genetic growth profiling, strain panel (AID 1159580);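 further: tested at 20 µM; growth read once vehicle control cultures reached saturation at 30 °C; 1 = growth at the plate median or of vehicle wells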
Settings: S. cerevisiae deletion strains, growth OD

Measured: normalized growth

O=c1[nH]cnc2nc[nH]c12
inactive: locus YAL021C, strain ccr4, stronger effect = lower value 1.04 | locus YAL026C, strain drs2, stronger effect = lower value 1.02 | locus YAL030W, strain snc1, stronger effect = lower value 1.03 | locus YBL061C, strain skt5, stronger effect = lower value 1.02 | locus YBR009C, strain hhf1, stronger effect = lower value 1.01 | locus YBR021W, strain FUR4, stronger effect = lower value 0.972 | locus YBR023C, strain chs3, stronger effect = lower value 1.01 | locus YBR171W, strain sec66, stronger effect = lower value 1.04 | locus YBR229C, strain ROT2, stronger effect = lower value 0.992 | locus YBR231C, strain swc5, stronger effect = lower value 1.02 | locus YBR279W, strain paf1, stronger effect = lower value 1.01 | locus YCL011C, strain gbp2, stronger effect = lower value 1.03 | locus YCL016C, strain dcc1, stronger effect = lower value 1.01 | locus YCL029C, strain bik1, stronger effect = lower value 0.977 | locus YCL061C, strain MRC1, stronger effect = lower value 1.01 | locus YCL069W, strain vba3, stronger effect = lower value 1.01 | locus YCR088W, strain abp1, stronger effect = lower value 1.02 | locus YDL005C, strain med2, stronger effect = lower value 1.02 | locus YDL035C, strain GPR1, stronger effect = lower value 1.01 | locus YDL040C, strain nat1, stronger effect = lower value 1 | locus YDL074C, strain BRE1, stronger effect = lower value 0.986 | locus YDL101C, strain DUN1, stronger effect = lower value 0.999 | locus YDL134C, strain PPH21, stronger effect = lower value 1 | locus YDL185W, strain tfp1, stronger effect = lower value 0.979 | locus YDL192W, strain arf1, stronger effect = lower value 0.994 | locus YDR001C, strain nth1, stronger effect = lower value 1.01 | locus YDR069C, strain doa4, stronger effect = lower value 1.04 | locus YDR101C, strain arx1, stronger effect = lower value 0.973 | locus YDR137W, strain rgp1, stronger effect = lower value 1.07 | locus YDR150W, strain NUM1, stronger effect = lower value 1 | locus YDR159W, strain sac3, stronger effect = lower value 1.03 | locus YDR162C, strain NBP2, stronger effect = lower value 1.04 | locus YDR195W, strain ref2 1.01 | locus YDR297W, strain sur2, stronger effect = lower value 1.04 | locus YDR318W, strain mcm21, stronger effect = lower value 0.984 | locus YDR334W, strain swr1, stronger effect = lower value 1.03 | locus YDR335W, strain msn5, stronger effect = lower value 1.02 | locus YDR388W, stronger effect = lower value 0.983 | locus YDR392W, strain spt3, stronger effect = lower value 1.01 | locus YDR502C, strain sam2, stronger effect = lower value 1 | locus YEL003W, strain gim4, stronger effect = lower value 1.01 | locus YEL037C, strain rad23, stronger effect = lower value 1.01 | locus YEL061C, strain CIN8 (second series), stronger effect = lower value 1.02 | locus YEL061C, strain CIN8, stronger effect = lower value 1 | locus YER015W, strain faa2, stronger effect = lower value 1.01 | locus YER016W, strain bim1, stronger effect = lower value 1.02 | locus YER110C, stronger effect = lower value 0.969 | locus YER111C, strain swi4, stronger effect = lower value 1.02 | locus YER155C, strain BEM2 (second series), stronger effect = lower value 1.02 | locus YER155C, strain BEM2, stronger effect = lower value 0.992 | locus YER167W, strain BCK2, stronger effect = lower value 0.982 | locus YFR010W, strain ubp6, stronger effect = lower value 1.03 | locus YGL078C, strain dbp3, stronger effect = lower value 0.986 | locus YGL086W, strain mad1, stronger effect = lower value 0.955 | locus YGL167C, strain pmr1, stronger effect = lower value 1.02 | locus YGL173C, strain kem1, stronger effect = lower value 1.03 | locus YGL227W, strain vid30, stronger effect = lower value 1.01 | locus YGL240W, strain doc1, stronger effect = lower value 1.01 | locus YGL248W, strain PDE1, stronger effect = lower value 1.01 | locus YGL253W, strain hxk2, stronger effect = lower value 1.02 | locus YGR135W, strain pre9, stronger effect = lower value 1.01 | locus YGR252W, strain gcn5, stronger effect = lower value 1.09 | locus YHR013C, strain ard1, stronger effect = lower value 1.05 | locus YHR027C, strain rpn1, stronger effect = lower value 1.01 | locus YHR030C, strain SLT2, stronger effect = lower value 0.989 and 1.05 | locus YHR079C, strain IRE1 (second series), stronger effect = lower value 0.975 | locus YHR079C, strain IRE1, stronger effect = lower value 1.02 | locus YHR094C, strain hxt1, stronger effect = lower value 0.974 | locus YHR129C, strain ARP1, stronger effect = lower value 0.996 | locus YHR142W, strain chs7, stronger effect = lower value 1.02 | locus YHR200W, strain rpn10, stronger effect = lower value 0.998 | locus YIL066C, strain RNR3, stronger effect = lower value 0.998 | locus YIL073C, strain SPO22, stronger effect = lower value 0.963 | locus YIL125W, strain kgd1, stronger effect = lower value 0.972 | locus YIR030C, strain dcg1, stronger effect = lower value 0.989 | locus YJL092W, strain hpr5, stronger effect = lower value 1.02 | locus YJL095W, strain BCK1 (second series), stronger effect = lower value 1.01 | locus YJL095W, strain BCK1, stronger effect = lower value 1.02 and 1.01 | locus YJL115W, strain asf1, stronger effect = lower value 1.02 | locus YJL129C, strain trk1, stronger effect = lower value 1.03 | locus YJL134W, strain LCB3, stronger effect = lower value 0.994 | locus YJL154C, strain vps35, stronger effect = lower value 1.02 | locus YJL164C, strain tpk1, stronger effect = lower value 1.01 | locus YJL166W, strain qcr8, stronger effect = lower value 1.01 | locus YJL168C, strain set2, stronger effect = lower value 0.977 | locus YJL187C, strain SWE1 (second series), stronger effect = lower value 1.01 | locus YJL187C, strain SWE1, stronger effect = lower value 1.02 | locus YJR043C, strain POL32, stronger effect = lower value 1.03
